An excerpt weighted towards active compounds, which were near 21% of everything screened.
TDP1 cell CPT: growth inhibition of DT40 Tdp1-/-;hTDP1 cells with camptothecin (screen for TDP1 inhibitors). Potency, µM (doses to about 46.2 µM), for the others: at the highest dose activity change, negative = growth inhibition, usual class: inhibitors. 420,000 tested, 12% active. chicken DT40 Tdp1-/-;hTDP1 cells + 20 nM CPT, ATP luminescence, 48 h; further: potency means the concentration at half of the fitted maximal effect; on the % scale 0 is the no-effect control and ±100 the full control effect; nearly all actives have a fitted effect of over 55% in size
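Cell growth measured by CellTiter-Glo luminescence after a minimum 48 h, 37 C compound exposure with 20 nM CPT in Tdp1-knockout DT40 cells stably expressing hTDP1, seeded 400/well; qHTS titration format.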
D3 antag: blocks the human D3 dopamine receptor; P35462; D3R cells, DiscoveRx beta-arrestin luminescence, antagonist mode; stronger effect = lower value; max response, negative = inhibition, %; 360,000 tested, 2.5% active; AID 652054; in the data active means max response below about -50%; inconclusive means no clear call, values can overlap the other calls; further: on the % scale 0 is the no-effect control and ±100 the full control effect
Target sequence (P35462 whole entry, looked up): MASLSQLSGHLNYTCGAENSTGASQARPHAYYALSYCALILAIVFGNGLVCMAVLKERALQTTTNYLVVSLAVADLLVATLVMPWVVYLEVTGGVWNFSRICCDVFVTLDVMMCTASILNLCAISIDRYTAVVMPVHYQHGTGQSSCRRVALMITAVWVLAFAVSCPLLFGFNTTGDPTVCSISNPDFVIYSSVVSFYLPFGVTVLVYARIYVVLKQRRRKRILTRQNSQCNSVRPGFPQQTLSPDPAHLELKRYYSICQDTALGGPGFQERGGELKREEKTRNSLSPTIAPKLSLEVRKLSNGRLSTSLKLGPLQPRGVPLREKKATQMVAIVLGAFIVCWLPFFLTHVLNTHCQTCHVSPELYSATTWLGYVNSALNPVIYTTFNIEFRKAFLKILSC
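Cells plated overnight at 1500 cells/well, then exposed to library compounds with dopamine controls for 90 minutes at 37 degrees C. DiscoveRx reagent added for 30–60 minutes at room temperature; luminescence read, quantitative HTS format.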
D3 ag: agonists of human D3 dopamine receptor | max activation, % | P35462 | AID 652048 | 410,000 tested, 0.58% active | D3R DiscoveRx beta-arrestin cells, luminescence, 90 min; in the data active means max activation above about 30%; further: 0% is about no effect
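Agonist mode: compounds and dopamine controls were applied to plated cells for 90 min at 37 degrees C after an overnight attachment at 1500 cells/well. Luminescent read-out followed 30 - 60 minutes at room temperature with DiscoveRx detection reagent.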
DT40 TDP1 no CPT: qHTS for Inhibitors of human tyrosyl-DNA phosphodiesterase 1 (TDP1): qHTS in cells in absence of CPT. 420,000 tested, 15% active. AID 686978, 2013. Potency, µM (titrated, usually from 46.2 µM), for inactives: at the highest dose activity change, negative = growth inhibition, usual class: inhibitors. DT40 Tdp1-/- hTDP1 cells, no CPT, ATP luminescence, 48 h; further: potency means the concentration at half of the fitted maximal effect; on the % scale 0 is the no-effect control and ±100 the full control effect; nearly all actives have a fitted effect of over 55% in size
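Readout: luminescence from CellTiter-Glo after 30 min in the dark at RT. Cells: DT40 Tdp1-/- with stable hTDP1, 400/well. Exposure: compounds alone, ≥48 hr, 37 °C.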
ClpP mod: qHTS Assay for Activators of ClpP; AID 651965, 2013; purified B. subtilis ClpP, FRET peptide cleavage, 20 min; 340,000 tested, 1.9% active; Potency, µM (titrated, usually from 57.5 µM), for inactives: at the highest dose activity change, negative = active; active means well fitted falling curve with a large enough effect; inconclusive means small, poorly fitted or top-dose-only effect; inactive means no such curve, though single readings can be large or run the other way; further: potency means the concentration at half of the fitted maximal effect; the source files actives as falling curves though it sought activators and does not explain the sign; nearly all actives have a fitted effect of over 65% in size
Target sequence (P80244 whole entry, looked up): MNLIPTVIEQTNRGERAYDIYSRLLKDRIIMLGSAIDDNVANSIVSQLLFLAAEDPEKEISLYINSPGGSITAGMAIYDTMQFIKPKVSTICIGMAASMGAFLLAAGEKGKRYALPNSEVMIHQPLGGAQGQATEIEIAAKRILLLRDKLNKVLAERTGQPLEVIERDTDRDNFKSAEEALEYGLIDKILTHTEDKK
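Buffer: 100 mM Tris/HCl pH8, 100 mM KCl, 0.05% low protease BSA, 2.5% glycerol, 0.01% Tween-20. ClpP 10 microg/mL final; 20 min RT; delta FRET normalized to ADEP and DMSO controls.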
IL-1B inflam inh: inflammasome signaling inhibition, IL-1 beta readout | THP-1 LPS/ATP IL-1B secretion, AlphaLISA, 16 h; stronger effect = lower value | activity change, % at 57.5 µM | 360,000 tested, 4.7% active; in the data active means activity change below about -50%; inconclusive means mostly about -30% to -49%; further: on the % scale 0 is the no-effect control and ±100 the full control effect
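THP-1 cells pretreated 1 hr with compounds (up to 57.5 uM final), then stimulated with LPS (250 ng/mL final) plus ATP (1.25 mM final); secreted IL-1B measured by AlphaLISA after 16 hr, decreased signal indicating inhibition.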
The depositor's hits bear a star; ? = inconclusive; nt = not tested or not shown. Unless noted, the call rests on the fitted dose curve; in most records, active means well fitted inhibition curve with a large enough effect; inconclusive means small, poorly fitted or top-dose-only effect; inactive means flat fitted curve, though single readings scatter.

SMILES	TDP1 cell CPT	D3 antag	D3 ag	DT40 TDP1 no CPT	ClpP mod	IL-1B inflam inh
COc1ccc(S(=O)(=O)N2CCN(Cc3cccc(F)c3)CC2)cc1	-4.1%	-24.3	-4.9	29.1µM*	nt	-22.7
Cc1onc(-c2ccccc2)c1NC(=O)N(CCC#N)Cc1ccccc1	3.5%	-4.1	-6.1	-17.6%	nt	nt
COc1ccc(NC(=O)C[C@H]2C(=O)N(C3CCCCC3)C[C@@H]2c2ccc(OC)cc2)cc1	?	1.6	-1.8	?	-0.1%	-20.9
CC[C@]12c3[nH]c4cc(-c5ccco5)ccc4c3CCN1C(=O)[C@@H](CC(=O)NCc1ccc(OC)c(OC)c1)C[C@@H]2C(=O)N1CCN(C(=O)c2ccco2)CC1	?	32.1	-2.6	?	-13.0%	?
COc1ccc(/C=C2\SC(=O)N(CC(=O)NN3CCN(C)CC3)C2=O)cc1OC	29.2%	5.5	-0.9	-21.4%	nt	-26.2
Cc1ccc(CNC(=O)C2CCN(S(=O)(=O)c3c(C)noc3/C=C/c3cccs3)CC2)cc1	20.6µM*	nt	-3.8	?	-5.5%	nt
c1ccc(C(c2nnnn2C2CCCC2)N2CCCCCC2)nc1 (stereo not drawn)	-20.5%	-19.2	-18.4	?	22.4µM*	4.2
Cc1ccccc1OCCCn1c(CCNC(=O)C2CCCCC2)nc2ccccc21	13µM*	nt	-26.7	16.4µM*	1.9%	nt
Cc1ccc2c(c1)c1c(c(=O)n(-c3cccc(Cl)c3)c(=O)n1CC(=O)NCC1CCCO1)n2C (stereo not drawn)	-22.3%	nt	6.7	-20.5%	4.0%	nt
O=C(CCN1C(=O)c2cccc3cccc(c23)C1=O)NCc1cccnc1	9.9%	11.7	4.6	-2.1%	nt	0.0
CCc1cccc(Nc2ncnc3onc(-c4ccc(F)cc4)c23)c1	23.1µM*	nt	-6.4	16.4µM*	?	nt
C[C@@H]1C[C@H]2[C@@H]3C[C@H](F)C4=CC(=O)C(Cl)=C[C@]4(C)[C@@]3(F)[C@@H](O)C[C@]2(C)[C@@]1(O)C(=O)CO	?	nt	7.9	16.8µM*	nt	nt
CCOCCCNC(=O)c1ccc2c(c1)NC(=O)C(CS(=O)(=O)Cc1ccc(F)cc1Cl)N2 (stereo not drawn)	-0.7%	nt	-2.4	-5.5%	7.08µM*	nt
O=C(NCC1COc2ccccc2O1)c1ccc(F)c(S(=O)(=O)N2CCOCC2)c1 (stereo not drawn)	18.4µM*	6.0	-10.2	?	1.3%	13.9
O=C(CSc1ccccc1Cl)c1ccco1	20.6µM*	-9.8	3.4	8.2µM*	-2.4%	-12.8
CCCC(=O)C1=C(c2ccc(C)cc2)N(C(=O)CCC)n2cnnc2S1	?	nt	15.0	16.4µM*	-3.0%	nt
Cc1cc(-n2c(C)cc(C(=O)COc3ccccc3[N+](=O)[O-])c2C)no1	16.4µM*	-14.7	-1.7	23.1µM*	nt	0.0
COc1ccc(C)cc1NC(=O)Nc1cc(C(=O)NCc2ccc(C)cc2)ccc1N1CCCC1	?	nt	-7.5	?	-2.6%	nt
Cc1ccccc1OCC(=O)NCC(=O)OCc1cccc2ccccc12	-13.5%	nt	nt	-0.1%	1.8%	nt
COc1ccc(S(=O)(=O)NCc2ccccn2)cc1OC	7.7%	-6.0	1.4	-3.1%	0.4%	40.3
Cc1nc(C(=O)N(Cc2cc3ccc(F)cc3nc2N2CCC(O)CC2)CC2CCCO2)cs1 (stereo not drawn)	-10.8%	nt	nt	-25.1%	nt	nt
Cn1c(=O)c2c(nc(NN=C3CCCC3)n2C)n(C)c1=O	-24.0%	-3.9	-9.6	?	-5.2%	?
CN1C(=O)[C@@H]2C[C@@]3([C@@]45C[C@H]6C(=O)N(C)[C@@H](Cc7ccccc7)C(=O)N6[C@@H]4Nc4ccccc45)c4ccccc4N[C@H]3N2C(=O)[C@@H]1Cc1ccccc1	?	-17.2	-23.1	?	-1.3%	-9.2
CSCCC(NC(=O)c1ccccc1)C(=O)NCCCn1nc(C)cc1C (stereo not drawn)	-7.1%	-7.9	-1.3	-3.6%	-0.7%	9.0
CC(=O)c1cn(CC(=O)Nc2ccccc2C)c2ccccc12	8.2µM*	?	9.7	6.51µM*	-4.0%	13.5
SMILES	TDP1 cell CPT	D3 antag	D3 ag	DT40 TDP1 no CPT	ClpP mod	IL-1B inflam inh
CC(=O)C1CCC2C3CC=C4CC(O)CC[C@@]4(C)C3CC[C@]12C (stereo partly drawn)	2.0%	nt	nt	-5.3%	nt	nt
Cc1ncc([N+](=O)[O-])n1CC(=O)Nc1ccc(F)cc1	18.6%	10.7	5.8	-2.4%	0.0%	32.1
CC(=O)N1CCC2(CC1)C/C(=N\NC(=S)Nc1ccc(C)cc1)c1cc(O)ccc1O2	14.6µM*	-6.1	0.8	?	-29.7%	-28.7
Cc1ccc(C)c(CN2CCC(CNC(=O)Nc3ccc(F)c(Cl)c3)CC2)c1	29.1µM*	-66.2*	-20.8	?	nt	-92.1*
OCCNCc1cc(Br)ccc1OCc1ccccc1	23.1µM*	-24.1	-18.6	16.4µM*	1.0%	-58.1*
CC(C)C(NC(=O)C12CC3CC(CC(C3)C1)C2)C(=O)N/N=C/C1=C(N2CCOCC2)C(=C\c2ccc([N+](=O)[O-])cc2)/CC1 (stereo not drawn)	-22.2%	1.0	0.1	-23.7%	1.4%	-5.7
COCCn1c(CCC(=O)Nc2ccc(C)c(Cl)c2)nc2cccnc21	?	nt	-10.5	-73.4%	0.9%	nt
Fc1ccc(Nc2nc(NCc3cccs3)nc3ccsc23)cc1	?	50.1	0.6	20.6µM*	-28.1%	-27.5
Cc1ccc(CN2C(=O)C(Cc3ccccc3)Nc3ncnc(N4CCOCC4)c32)cc1 (stereo not drawn)	?	-58.2*	-9.2	?	-0.8%	-4.1
CN(C)CCCN(C(=O)/C=C/c1cccs1)c1nc2ccc(F)cc2s1	2.59µM*	-9.3	-28.2	4.61µM*	nt	-104.2*
O=[N+]([O-])c1cccc(-c2nnc3cccc(Cl)n23)c1	7.6%	12.0	5.3	-19.9%	nt	22.2
Cc1cccc(Cn2c(SCc3ccc(C(=O)N4CCCCCC4)cc3)nc3ccncc32)c1	-122.2%	nt	-9.7	?	1.1%	nt
O=C(CN1C(=O)NC2(CCCc3ccccc32)C1=O)N1CCc2ccccc2C1 (stereo not drawn)	?	-2.4	-8.7	20.6µM*	-1.8%	-5.1
CC1CCN(C(=O)c2ccc3c(c2)N(Cc2ccccc2F)C(=O)c2ccccc2S3(=O)=O)CC1	?	nt	1.4	?	-1.5%	nt
CC(/C=N/NC(=O)c1cc(-c2ccc(Cl)cc2)nc2ccccc12)=C\c1ccco1	2.91µM*	0.0	-6.2	3.26µM*	-9.9%	2.7
CCc1ccc(-c2[nH]nc3nc(-c4ccc(OC)cc4)cc(C(=O)NCCCOC)c23)cc1	-0.5%	nt	-5.7	-6.2%	-1.0%	nt
